Laboratory results reported in PMC7862700, “An all-to-all approach to the identification of sequence-specific readers for epigenetic DNA modifications on cytosine”.

Tests used:
Test in all cases: DAPPL (digital affinity profiling via proximity ligation, sequencing); 10 mM Tris-HCl pH 7.5, 50 mM NaCl, 1 mM DTT, 4% glycerol, room temperature, 30 min; GST-TFs on glutathione beads, 16-mer random dsDNA library, 0.1% formaldehyde crosslink after washing; high values mean tight binding
Details in all cases: protein: recombinant; tags: N-terminal GST; dsDNA, one strand shown
[1] = molecular target: T1, FLI1 (Homo sapiens, UniProt Q01543 1-452)
T1 sequence: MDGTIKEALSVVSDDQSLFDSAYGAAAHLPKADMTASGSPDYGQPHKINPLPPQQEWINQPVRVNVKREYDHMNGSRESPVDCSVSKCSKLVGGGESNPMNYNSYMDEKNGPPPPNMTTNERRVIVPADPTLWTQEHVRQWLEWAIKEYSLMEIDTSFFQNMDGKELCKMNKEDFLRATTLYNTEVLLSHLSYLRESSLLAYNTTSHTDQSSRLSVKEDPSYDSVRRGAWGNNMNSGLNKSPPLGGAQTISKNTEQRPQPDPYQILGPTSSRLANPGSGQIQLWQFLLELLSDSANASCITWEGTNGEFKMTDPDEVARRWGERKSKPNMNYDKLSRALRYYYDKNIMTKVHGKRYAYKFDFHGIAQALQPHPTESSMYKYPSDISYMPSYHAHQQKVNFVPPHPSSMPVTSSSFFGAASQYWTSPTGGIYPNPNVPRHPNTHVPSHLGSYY
In short: (§1)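 Yeast served to express human transcription factors as GST fusions, which were then captured on glutathione beads and labelled with DNA barcodes. Pooled with a tag-only sample, they were incubated with 200 nmole of a 16-mer random double-stranded DNA library for 30 min at room temperature in Tris/NaCl/DTT/glycerol buffer, washed, crosslinked with 0.1% formaldehyde, ligated by proximity, amplified by PCR and sequenced. Dividing each hexamer's read frequency for a factor by its frequency for the tag-only sample gives the binding signal.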

[2] = molecular target: T2, ELK1 (Homo sapiens, UniProt P19419 1-428)
T2 sequence: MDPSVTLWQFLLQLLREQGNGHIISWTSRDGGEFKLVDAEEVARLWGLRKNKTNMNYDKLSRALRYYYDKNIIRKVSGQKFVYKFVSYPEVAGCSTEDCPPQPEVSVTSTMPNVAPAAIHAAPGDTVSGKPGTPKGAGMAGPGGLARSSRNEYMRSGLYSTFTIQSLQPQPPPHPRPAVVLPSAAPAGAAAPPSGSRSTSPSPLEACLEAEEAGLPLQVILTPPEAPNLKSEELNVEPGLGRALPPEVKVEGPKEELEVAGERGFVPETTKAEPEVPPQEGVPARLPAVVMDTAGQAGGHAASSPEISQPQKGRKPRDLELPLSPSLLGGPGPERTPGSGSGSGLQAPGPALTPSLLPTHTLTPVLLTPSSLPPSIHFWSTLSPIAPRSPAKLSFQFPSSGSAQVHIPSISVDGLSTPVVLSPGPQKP
In short: as §1

[3] = molecular target: T3, GABPA (Homo sapiens, UniProt Q06546 1-454)
T3 sequence: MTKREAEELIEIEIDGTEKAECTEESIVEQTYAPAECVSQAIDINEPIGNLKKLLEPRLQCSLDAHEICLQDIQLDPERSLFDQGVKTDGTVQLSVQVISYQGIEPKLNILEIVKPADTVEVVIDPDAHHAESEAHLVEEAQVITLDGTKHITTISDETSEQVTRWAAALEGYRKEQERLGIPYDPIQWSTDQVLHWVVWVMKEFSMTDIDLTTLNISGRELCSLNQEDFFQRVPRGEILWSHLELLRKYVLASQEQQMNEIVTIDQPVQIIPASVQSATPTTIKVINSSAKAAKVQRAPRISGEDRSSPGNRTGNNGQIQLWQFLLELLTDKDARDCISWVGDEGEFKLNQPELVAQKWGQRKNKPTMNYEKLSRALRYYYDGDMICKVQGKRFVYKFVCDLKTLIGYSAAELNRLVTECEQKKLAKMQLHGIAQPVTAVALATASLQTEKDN
In short: as §1

[4] = molecular target: T4, ERG (Homo sapiens, UniProt P11308 1-479)
T4 sequence: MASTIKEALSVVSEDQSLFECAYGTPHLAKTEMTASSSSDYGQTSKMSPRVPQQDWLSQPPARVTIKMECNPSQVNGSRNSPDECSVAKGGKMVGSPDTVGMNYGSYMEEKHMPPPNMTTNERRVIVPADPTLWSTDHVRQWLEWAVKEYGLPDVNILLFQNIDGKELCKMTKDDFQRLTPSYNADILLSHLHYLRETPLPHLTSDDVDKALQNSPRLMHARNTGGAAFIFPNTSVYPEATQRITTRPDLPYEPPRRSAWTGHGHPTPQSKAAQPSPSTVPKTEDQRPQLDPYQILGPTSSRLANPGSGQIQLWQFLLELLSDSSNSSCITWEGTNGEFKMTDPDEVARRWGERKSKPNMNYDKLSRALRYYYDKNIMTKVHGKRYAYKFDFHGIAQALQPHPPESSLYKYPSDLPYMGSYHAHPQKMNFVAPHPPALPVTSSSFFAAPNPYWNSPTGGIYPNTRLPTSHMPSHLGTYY
In short: as §1

[5] = molecular target: ELF1 (Homo sapiens, UniProt P32519 1-619)
Chain of ELF1 (P32519 whole entry): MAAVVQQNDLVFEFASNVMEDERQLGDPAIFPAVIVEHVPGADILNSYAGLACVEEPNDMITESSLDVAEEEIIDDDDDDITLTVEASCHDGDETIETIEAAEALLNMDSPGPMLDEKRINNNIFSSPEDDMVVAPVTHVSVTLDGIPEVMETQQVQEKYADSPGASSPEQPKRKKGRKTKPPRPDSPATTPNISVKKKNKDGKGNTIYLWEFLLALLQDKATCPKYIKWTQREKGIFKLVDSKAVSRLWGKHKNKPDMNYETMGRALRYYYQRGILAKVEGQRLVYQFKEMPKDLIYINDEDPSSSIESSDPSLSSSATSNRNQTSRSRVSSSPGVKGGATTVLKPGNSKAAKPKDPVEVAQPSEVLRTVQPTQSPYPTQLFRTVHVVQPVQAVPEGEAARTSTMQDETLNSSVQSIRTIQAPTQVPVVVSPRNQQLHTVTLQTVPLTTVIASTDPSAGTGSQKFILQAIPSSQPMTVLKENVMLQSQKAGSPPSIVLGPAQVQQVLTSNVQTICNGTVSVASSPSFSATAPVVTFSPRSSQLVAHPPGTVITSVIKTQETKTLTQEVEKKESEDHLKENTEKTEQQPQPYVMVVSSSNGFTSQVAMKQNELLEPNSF
In short: as §1

[6] = molecular target: T5, EHF (Homo sapiens, UniProt Q9NZC4 1-300)
T5 sequence: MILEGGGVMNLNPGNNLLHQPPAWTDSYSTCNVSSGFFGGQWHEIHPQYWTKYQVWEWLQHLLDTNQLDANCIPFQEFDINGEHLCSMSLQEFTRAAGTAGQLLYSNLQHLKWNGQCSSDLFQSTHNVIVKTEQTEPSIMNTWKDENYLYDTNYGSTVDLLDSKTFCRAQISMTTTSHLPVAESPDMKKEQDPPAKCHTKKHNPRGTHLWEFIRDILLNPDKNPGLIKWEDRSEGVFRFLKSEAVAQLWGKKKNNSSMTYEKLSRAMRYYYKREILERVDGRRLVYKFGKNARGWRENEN
In short: as §1

[7] = molecular target: SPI1 (Homo sapiens, UniProt P17947 1-270)
In short: as §1

[8] = molecular target: SPIB (Homo sapiens, UniProt Q01892 1-262)
Chain of SPIB (Q01892 whole entry): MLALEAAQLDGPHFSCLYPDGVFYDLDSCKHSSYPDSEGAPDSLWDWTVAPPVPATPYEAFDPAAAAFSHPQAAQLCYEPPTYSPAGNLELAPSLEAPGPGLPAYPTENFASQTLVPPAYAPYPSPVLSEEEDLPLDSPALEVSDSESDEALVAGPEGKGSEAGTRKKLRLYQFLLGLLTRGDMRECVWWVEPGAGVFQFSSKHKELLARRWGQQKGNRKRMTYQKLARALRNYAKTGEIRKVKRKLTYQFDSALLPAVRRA
In short: as §1

[9] = molecular target: T6, ELK3 (Homo sapiens, UniProt P41970 1-407)
T6 sequence: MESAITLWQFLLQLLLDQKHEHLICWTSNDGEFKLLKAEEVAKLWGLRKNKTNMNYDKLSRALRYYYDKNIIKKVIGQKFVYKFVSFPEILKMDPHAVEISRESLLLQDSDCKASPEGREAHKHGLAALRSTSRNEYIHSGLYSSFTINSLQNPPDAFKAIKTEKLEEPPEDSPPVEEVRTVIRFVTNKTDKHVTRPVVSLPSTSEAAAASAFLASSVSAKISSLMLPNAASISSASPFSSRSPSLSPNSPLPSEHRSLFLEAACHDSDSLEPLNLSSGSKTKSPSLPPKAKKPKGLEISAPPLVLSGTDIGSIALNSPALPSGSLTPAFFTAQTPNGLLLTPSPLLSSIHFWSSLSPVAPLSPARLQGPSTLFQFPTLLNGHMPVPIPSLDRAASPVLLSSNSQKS
In short: as §1

CCCCCT
binding signal [1]: 1.22 fold enrichment (6-mer frequency, TF over GST control)
binding signal [2]: 1.26 fold enrichment (6-mer frequency, TF over GST control)
binding signal [3]: 1.25 fold enrichment (6-mer frequency, TF over GST control)
binding signal [4]: 1.21 fold enrichment (6-mer frequency, TF over GST control)
binding signal [5]: 1.33 fold enrichment (6-mer frequency, TF over GST control)
binding signal [6]: 1.26 fold enrichment (6-mer frequency, TF over GST control)
binding signal [7]: 1.19 fold enrichment (6-mer frequency, TF over GST control)
binding signal [8]: 1.24 fold enrichment (6-mer frequency, TF over GST control)
binding signal [9]: 1.32 fold enrichment (6-mer frequency, TF over GST control)
